Assay results taken from PubChem BioAssay (NCATS).
Results filed as inconclusive are left out. Active and inactive are the calls of the source. Unless noted, calls follow the shape of the dose curve; as a rule, active = well fitted curve in the direction sought with a large enough effect; inconclusive = small, poorly fitted or top-dose-only effect, or another doubt; inactive = no such curve, though single readings can be large; an effect the other way counts as inactive or inconclusive. Numbered stars: 1 amine (or outer) side, 2 acyl side, 3 side chain; on linkers, the order of the positions; unused ones are H or OH. Bridge positions count the residues as written; N and C are the ends. Square brackets hold non-standard residues; d marks the D form. Peptide text beside a SMILES is read from it. I, II: the chains in the order shown. Actinocin(9to1) = Cc1c2oc3c(C)ccc(C(=O)[*:1])c3nc-2c(C(=O)[*:2])c(N)c1=O; aThr = C[C@H](O)[C@H](N)C(=O)O; NMeV = CN[C@H](C(=O)O)C(C)C; Sar = CNCC(=O)O

Tests used:
Furin (Homo sapiens) = Furin (Homo sapiens) (UniProt P09958); assay: Furin counterscreen qHTS for Zika virus inhibitors (AID 1347149); also: nearly all actives have a fitted effect of over 70% in size; also: potency is read from the fitted curve at half-maximal effect
Chain of Furin (Homo sapiens) (P09958 whole entry, looked up): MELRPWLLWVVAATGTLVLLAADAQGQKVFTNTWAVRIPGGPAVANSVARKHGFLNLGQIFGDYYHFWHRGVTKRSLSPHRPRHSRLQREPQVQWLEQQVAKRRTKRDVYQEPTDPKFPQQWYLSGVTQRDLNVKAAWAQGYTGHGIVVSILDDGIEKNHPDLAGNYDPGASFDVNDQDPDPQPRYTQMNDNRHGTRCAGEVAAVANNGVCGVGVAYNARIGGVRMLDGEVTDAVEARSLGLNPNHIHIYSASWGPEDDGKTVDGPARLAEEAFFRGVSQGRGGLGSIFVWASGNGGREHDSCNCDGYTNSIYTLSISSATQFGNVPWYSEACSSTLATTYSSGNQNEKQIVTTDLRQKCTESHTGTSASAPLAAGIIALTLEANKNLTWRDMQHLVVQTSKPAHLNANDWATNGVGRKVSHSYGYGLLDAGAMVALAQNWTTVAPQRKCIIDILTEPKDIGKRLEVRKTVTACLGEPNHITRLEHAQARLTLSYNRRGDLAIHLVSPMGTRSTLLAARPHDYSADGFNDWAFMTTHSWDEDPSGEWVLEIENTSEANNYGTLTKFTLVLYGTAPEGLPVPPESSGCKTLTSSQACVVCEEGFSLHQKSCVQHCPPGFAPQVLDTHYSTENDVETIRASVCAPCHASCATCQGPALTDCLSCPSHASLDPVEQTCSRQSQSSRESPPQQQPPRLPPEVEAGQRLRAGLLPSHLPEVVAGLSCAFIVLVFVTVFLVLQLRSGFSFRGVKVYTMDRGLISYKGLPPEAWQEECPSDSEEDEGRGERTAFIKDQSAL
Procedure, shortened: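 Counterscreen measures cleavage of 2 microM BOC-RVRR-AMC, below its ~15 microM Km, by 5 nM full-length human furin at pH 7.0 after a 15-min compound preincubation. Inhibition derives from the 15-min fluorescence increase at 37C.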

[1] = test system: Zika virus NS2B-NS3 protease (unlinked); assay: Optimization of GU AMC qHTS for Zika virus inhibitors: Unlinked NS2B-NS3 protease assay (AID 1347151); also: nearly all actives have a fitted effect of over 80% in size; also: potency is read from the fitted curve at half-maximal effect
Procedure, shortened: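 Unlinked protease (25 nM final); buffer 10 mM Tris-HCl pH 8.0 + 0.01% Tween 20; AMC substrate; 15 min RT, dark; Δfluorescence normalized to no-inhibitor/no-enzyme controls; 4-parameter Hill fit.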

[2] = ZIKV-mCherry secondary qHTS for Zika virus inhibitors (AID 1347158); also: top concentration of the series differs between compounds
Procedure, shortened: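 Percent infection is the share of Hoechst-identified Vero nuclei with mCherry signal above 450 RFU (3 SD over negative controls). Cells were infected with recombinant ZIKV-mCherry at MOI 1 after compound addition and imaged 48–72 h later.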

[3] = test system: Zika virus NS2B-NS3 protease (linked); assay: 384 well plate NINDS AMC confirmatory qHTS for Zika virus inhibitors (AID 1347163); also: nearly all actives have a fitted effect of over 50% in size; also: potency is read from the fitted curve at half-maximal effect
Procedure, shortened: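 Fluorescence at 355/460 nm was read after 25 minutes of cleavage of 30 microM Ac-VKTGKR-AMC at room temperature, in the dark. Before substrate addition, compounds (up to 1 mM final) sat ~15 minutes with 5, 30 or 60 nM linked protease. Signals were normalized to no-enzyme and no-inhibitor wells.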

[4] = test system: Zika virus NS2B-NS3 protease (linked construct); assay: 384 well plate NINDS Rhodamine confirmatory qHTS for Zika virus inhibitors (AID 1347164);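 also: fluorescence from protease cleavage of Ac-LKRR-rhodamine 110 substrate; nearly all actives have a fitted effect of over 65% in size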; also: potency is read from the fitted curve at half-maximal effect
Procedure, shortened: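 Enzyme (final 5/30/60 nM) + cpd (DMSO), ~15 min; add Ac-LKRR-Rd 10 microM final; 25 min RT, dark; FI ex 485/em 538; normalized to no-enzyme, no-inhibitor ctrls; aprotinin intraplate ctrl.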

[5] = Vero cells viability qHTS for Zika virus inhibitors (AID 1347167)
Procedure, shortened: (§1)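 qHTS titration; 24-48 h compound exposure, 37 degrees C/5% CO2; DMEM, 4% FBS; CellTiter Glo ATP luminescence.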

[6] = HepG2 cells viability qHTS for Zika virus inhibitors (AID 1347168); also: potency is read from the fitted curve at half-maximal effect
Procedure, shortened: as §1

[7] = Tertiary RLuc qRT-PCR qHTS assay for Zika virus inhibitors (AID 1347169); also: top concentration of the series differs between compounds; nearly all actives have a fitted effect of over 55% in size
Procedure, shortened: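 Vero, 1,000 cells/well, o/n 37 C; cpd pinned in DMSO; ZIKV-RLuc Cambodian, MOI 1-2, 48-72 h 37 C; live-cell RLuc substrate, lum read at 1-1.5 h.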

[8] = target: Cytochrome P450 1A2 (Homo sapiens) (UniProt P05177); assay: p450-cyp1a2 (AID 410; calls by dose curve)
Chain of Cytochrome P450 1A2 (Homo sapiens) (P05177 whole entry, looked up): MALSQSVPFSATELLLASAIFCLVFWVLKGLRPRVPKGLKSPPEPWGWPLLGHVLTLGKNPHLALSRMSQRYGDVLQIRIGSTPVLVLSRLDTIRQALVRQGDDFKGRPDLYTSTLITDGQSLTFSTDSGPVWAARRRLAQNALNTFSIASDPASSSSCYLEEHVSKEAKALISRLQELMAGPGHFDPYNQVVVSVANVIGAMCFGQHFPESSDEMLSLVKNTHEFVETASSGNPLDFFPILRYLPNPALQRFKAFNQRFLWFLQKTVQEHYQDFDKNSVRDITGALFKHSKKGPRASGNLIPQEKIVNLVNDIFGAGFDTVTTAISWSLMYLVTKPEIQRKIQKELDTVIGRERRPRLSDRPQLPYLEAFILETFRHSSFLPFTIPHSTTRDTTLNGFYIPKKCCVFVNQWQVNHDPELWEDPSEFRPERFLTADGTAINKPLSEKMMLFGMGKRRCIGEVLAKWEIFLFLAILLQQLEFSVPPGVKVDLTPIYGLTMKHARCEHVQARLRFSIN
Procedure, shortened: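 Luminescent demethylation readout: Luciferin-ME (100uM, equal to Km) turned over by 20nM CYP1A2 for 60 min at room temperature after NADPH regeneration addition, following 10 min compound preincubation. Normalization used 57 uM furafylline as full inhibition.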

[9] = target: Glucocorticoid receptor (Homo sapiens) (UniProt P04150); assay: GR-GFP Redistribution (AID 450;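 active = compounds whose dose series gives a full or clear partial fitted curve of increased nuclear translocation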; also: potency is read from the fitted curve at half-maximal effect); conditions: U2OS GR-GFP nuclear translocation, laser cytometry, 2 h
Chain of Glucocorticoid receptor (Homo sapiens) (P04150 whole entry, looked up, the tested form may be a part): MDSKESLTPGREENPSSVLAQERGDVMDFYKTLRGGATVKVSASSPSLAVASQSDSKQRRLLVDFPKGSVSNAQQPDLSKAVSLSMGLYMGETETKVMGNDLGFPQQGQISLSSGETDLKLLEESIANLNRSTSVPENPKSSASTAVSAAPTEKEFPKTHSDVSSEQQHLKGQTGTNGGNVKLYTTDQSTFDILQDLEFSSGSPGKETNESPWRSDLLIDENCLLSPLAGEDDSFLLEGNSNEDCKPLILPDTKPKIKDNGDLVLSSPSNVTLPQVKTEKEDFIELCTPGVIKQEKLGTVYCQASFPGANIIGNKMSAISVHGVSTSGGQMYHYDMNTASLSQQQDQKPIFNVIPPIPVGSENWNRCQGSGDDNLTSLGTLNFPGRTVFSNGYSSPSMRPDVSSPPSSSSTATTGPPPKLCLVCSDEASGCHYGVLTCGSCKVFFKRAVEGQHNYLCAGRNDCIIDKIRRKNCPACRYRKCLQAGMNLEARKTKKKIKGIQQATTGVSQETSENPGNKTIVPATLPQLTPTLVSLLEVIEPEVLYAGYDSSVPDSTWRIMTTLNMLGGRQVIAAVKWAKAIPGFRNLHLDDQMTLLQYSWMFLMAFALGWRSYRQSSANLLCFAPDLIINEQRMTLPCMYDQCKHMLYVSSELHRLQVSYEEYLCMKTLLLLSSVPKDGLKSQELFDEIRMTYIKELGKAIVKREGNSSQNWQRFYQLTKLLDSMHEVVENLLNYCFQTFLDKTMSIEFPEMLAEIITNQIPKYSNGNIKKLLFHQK

[10] = target: Glucocorticoid receptor (Homo sapiens) (UniProt P04150); assay: GR-EFC Redistribution (AID 451; calls by dose curve; also: potency is read from the fitted curve at half-maximal effect); conditions: CHO-K1 GR-EFC translocation, beta-gal luminescence, 2 h
Procedure, shortened: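 CHO-K1 cells expressing nuclear EA and GR-ED fragments of b-gal; compounds titrated up to 46 uM final, 2 h at 37 C. GR nuclear translocation read as complemented b-gal luminescence after 1 h RT detection.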

[11] = target: Mitogen-activated protein kinase 10 (Mus musculus) (UniProt Q61831); assay: JNK3 AlphaScreen Assay (AID 530; active = well fitted curve in either direction with a large enough effect, not every such curve was filed as active;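 also: kinase came from lysate of stimulated human HepG2 cells; signal reports phosphorylation of biotinylated GST-cJun 1-79 at Ser73 with 10 µM ATP; series mostly up to about 57 µM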)
Procedure, shortened: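 Activity was read by AlphaScreen after JNK3-containing HepG2 lysate (cytokine pre-activated) phosphorylated biotinylated GST-cJun with 10 uM ATP at room temperature. Phospho-Ser73 cJun antibody with Protein-A acceptor beads provided detection.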

[12] = target: Cytochrome P450 3A4 (Homo sapiens) (UniProt P08684); assay: qHTS Assay for Activators of Cytochrome P450 3A4 (AID 885); also: nearly all actives have a fitted effect of over 65% in size
Chain of Cytochrome P450 3A4 (Homo sapiens) (P08684 whole entry, looked up): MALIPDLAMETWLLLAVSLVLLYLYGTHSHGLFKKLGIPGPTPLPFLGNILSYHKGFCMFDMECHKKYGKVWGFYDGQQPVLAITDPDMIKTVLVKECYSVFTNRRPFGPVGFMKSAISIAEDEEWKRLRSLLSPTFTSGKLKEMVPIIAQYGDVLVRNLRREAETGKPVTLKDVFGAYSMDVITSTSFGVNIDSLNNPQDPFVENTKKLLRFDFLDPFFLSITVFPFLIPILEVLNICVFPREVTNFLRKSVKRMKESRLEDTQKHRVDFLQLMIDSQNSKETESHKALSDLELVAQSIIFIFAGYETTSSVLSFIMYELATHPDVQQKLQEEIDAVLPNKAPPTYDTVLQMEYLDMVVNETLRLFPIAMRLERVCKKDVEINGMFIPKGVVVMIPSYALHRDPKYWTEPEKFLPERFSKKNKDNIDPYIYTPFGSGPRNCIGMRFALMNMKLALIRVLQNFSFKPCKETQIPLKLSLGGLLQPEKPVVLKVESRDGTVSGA
Procedure, shortened: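 CYP3A4 activity: Luciferin-PPXE O-dealkylation, 25uM substrate, 200mM KPO4, RT throughout. Read-out is luciferase luminescence; higher values reflect activation.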

[13] = target: DNA dC->dU-editing enzyme APOBEC-3G (Homo sapiens) (UniProt Q9HC16); assay: qHTS for inhibitors of Vif-A3G interactions: Validation (AID 588379)
Chain of DNA dC->dU-editing enzyme APOBEC-3G (Homo sapiens) (Q9HC16 whole entry, looked up): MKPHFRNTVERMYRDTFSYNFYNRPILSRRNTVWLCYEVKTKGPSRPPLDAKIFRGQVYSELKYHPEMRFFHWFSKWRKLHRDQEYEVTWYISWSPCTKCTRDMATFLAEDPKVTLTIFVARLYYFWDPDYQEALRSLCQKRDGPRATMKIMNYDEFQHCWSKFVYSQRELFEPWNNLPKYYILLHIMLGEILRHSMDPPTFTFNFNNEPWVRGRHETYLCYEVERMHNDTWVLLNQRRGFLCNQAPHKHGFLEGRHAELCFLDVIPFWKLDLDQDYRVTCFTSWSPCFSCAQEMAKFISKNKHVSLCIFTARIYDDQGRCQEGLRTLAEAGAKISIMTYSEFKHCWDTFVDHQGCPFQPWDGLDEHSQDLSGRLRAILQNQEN
Procedure, shortened: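 Yellow fluorescence (Ex 488, Em 500-530) of Vif-coexpressing HeLa A3G-eYFP cells, scanned by Acumen cytometer, reports blocked A3G degradation. Cells plated at 700/well overnight at 37 deg C before compound addition, then a further overnight compound incubation at 37 deg C.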

[14] = test system: Zika virus NS2B-NS3 protease; assay: Primary screen GU AMC qHTS for Zika virus inhibitors (AID 1347154); also: nearly all actives have a fitted effect of over 70% in size; also: potency is read from the fitted curve at half-maximal effect
Procedure, shortened: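 Unlinked Zika NS2B hydrophilic domain–NS3 protease complex at 25 nM in 10 mM Tris-HCl pH 8.0, 0.01% Tween 20, with an AMC peptide substrate. Fluorescence change (340/450 nm) over 15 min at room temperature, normalized to controls, fitted to 4-parameter Hill.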

[15] = Primary qHTS for small molecule stabilizers of the endoplasmic reticulum resident proteome: Secreted ER Calcium Modulated Protein (SERCaMP) assay (AID 1508630)
Procedure, shortened: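 The SH-SY5Y reporter protocol was run at 3 concentrations up to 38.3 uM (primary) or 11 concentrations (follow-up): 16 h compound, 100 nM thapsigargin for 4 h, then extracellular luciferase luminescence.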

[16] = target: Cytochrome P450 2D6 (Homo sapiens) (UniProt P10635); assay: Cytochrome P450 family 2 subfamily D member 6 (CYP2D6) small molecule antagonists: luciferase biochemical (cell-free) qHTS assay (AID 1645840; active = well fitted curve in the direction sought with a large enough effect in the repeat runs; an effect the other way counts as inactive or inconclusive; also: series mostly up to about 57 µM; nearly all actives have a fitted effect of over 55% in size)
Chain of Cytochrome P450 2D6 (Homo sapiens) (P10635 whole entry, looked up): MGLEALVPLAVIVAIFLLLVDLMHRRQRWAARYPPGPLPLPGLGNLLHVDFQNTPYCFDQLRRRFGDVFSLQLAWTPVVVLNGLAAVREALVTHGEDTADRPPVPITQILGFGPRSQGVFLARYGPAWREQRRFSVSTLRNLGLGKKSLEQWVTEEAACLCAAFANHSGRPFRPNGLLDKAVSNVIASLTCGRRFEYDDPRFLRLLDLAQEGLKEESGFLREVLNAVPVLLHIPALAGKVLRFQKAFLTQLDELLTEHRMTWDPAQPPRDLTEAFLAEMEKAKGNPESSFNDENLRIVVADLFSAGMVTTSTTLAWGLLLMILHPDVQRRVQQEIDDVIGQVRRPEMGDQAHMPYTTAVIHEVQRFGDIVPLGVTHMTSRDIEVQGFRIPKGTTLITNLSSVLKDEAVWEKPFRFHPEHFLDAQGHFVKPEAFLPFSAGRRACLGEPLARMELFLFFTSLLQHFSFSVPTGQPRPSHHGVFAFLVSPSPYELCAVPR
Procedure, shortened: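 P450-Glo CYP2D6 system: proluciferin substrate converted by enzyme to luciferin, read by luminescence proportional to activity. Enzyme-substrate mix with compound 10 min at room temperature, then NADPH regeneration 1 h before detection reagent.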

[17] = test system: Zika virus NS2B-NS3 protease (linked construct); assay: Confirmatory screen NINDS AMC qHTS for Zika virus inhibitors (AID 1347152); also: nearly all actives have a fitted effect of over 70% in size; also: potency is read from the fitted curve at half-maximal effect
Procedure, shortened: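 Enzyme (1 nM, linked construct) was preincubated with compound for 15 minutes at room temperature in 10 mM Tris-HCl pH 8.0 with 0.01% Tween 20. Bz-Nle-Lys-Arg-Arg-AMC was then added to 10 microM, and AMC fluorescence was recorded immediately and after 15 minutes.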

[18] = test system: Zika virus NS2B-NS3 protease (unlinked complex); assay: Confirmatory screen GU AMC qHTS for Zika virus inhibitors (AID 1347153); also: nearly all actives have a fitted effect of over 70% in size
Procedure, shortened: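 Noncovalent NS2B hydrophilic domain/NS3 protease complex (25 nM) in 10 mM Tris-HCl pH 8.0, 0.01% Tween 20 was preincubated 15 min at room temperature with compounds. Then 10 µM AMC substrate (Km 18.3 µM) was added; fluorescence was read over 15 min and fitted to a 4-parameter Hill equation.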

[19] = Confirmatory screen GU Rhodamine qHTS for Zika virus inhibitors qHTS (AID 1347157)
Procedure, shortened: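 Buffer 10 mM Tris-HCl pH 8.0, 0.01% Tween 20. Unlinked protease 25 nM; compound preincubation 15 min, RT, protected from light. Substrate Rhod110, 1.5 microM; ~15% conversion in 15 min.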

[20] = Confirmatory screen NINDS Rhodamine qHTS for Zika virus inhibitors (AID 1347161); also: potency is read from the fitted curve at half-maximal effect; nearly all actives have a fitted effect of over 60% in size
Procedure, shortened: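 Single-chain NS2B-NS3 protease, 25 nM, pH 8.0; compounds preincubated 15 min. Activity: Rhodamine110 release from 1.5 microM substrate over 15 min, room temperature, data fitted to 4-parameter Hill.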

Measured: Potency

Nc1ncnc2c1ncn2[C@@H]1O[C@H](CSCC[C@H](N)C(=O)O)[C@@H](O)[C@H]1O
inactive: Furin (Homo sapiens) | [1] | [2] | [3] | [4] | [5] | [6] | [7]

Cc1c2oc3c(C)ccc(C(=O)N[C@@H]4C(=O)N[C@@H](C(C)C)C(=O)N5CCC[C@@H]5C(=O)N(C)CC(=O)N(C)[C@@H](C(C)C)C(=O)O[C@H]4C)c3nc-2c(C(=O)N[C@@H]2C(=O)N[C@@H](C(C)C)C(=O)N3CCC[C@@H]3C(=O)N(C)CC(=O)N(C)[C@@H](C(C)C)C(=O)O[C@H]2C)c(N)c1=O (I: [aThr]V[dP][Sar][NMeV] / II: [aThr]V[dP][Sar][NMeV]; ester I:1-I:C, II:1-II:C; linker I:N-II:N via Actinocin(9to1))
inactive: [8] | [9] > 46 µM | [10] > 46 µM | [11] | [12] | [13] | Furin (Homo sapiens) | [14] | [5] | [6] | [15] | [16]
active: [1] 27.1 µM

CC(=O)Oc1cc2c(c(C)c1OC(C)=O)CC=C1[C@@]2(C)CC[C@@]2(C)[C@H]3C[C@](C)(C(=O)O)CC[C@]3(C)CC[C@]12C
inactive: Furin (Homo sapiens) | [15]
active: [17] 19.2 µM | [18] 21.5 µM | [14] 13.4 µM | [3] 158 µM | [6] 13.1 µM

O=C(COc1ccc(F)cc1)Nc1ccccc1C(=O)OCc1cc(=O)n2nc(C3CC3)sc2n1
inactive: Furin (Homo sapiens)

O=C(Nc1c(C(=O)O)oc2ccccc12)c1ccc(C(F)(F)F)cc1
active: [19] 15.8 µM | [20] 25.1 µM | [3] 316 µM | [4] 100 µM
inactive: Furin (Homo sapiens) | [2]

C[C@@H](NC(=O)c1ccc(Cl)cc1)c1c(-c2ccc(F)cc2)noc1C(=O)O
inactive: Furin (Homo sapiens) | [17] | [2] | [7]

COC(=O)[C@H](Cc1ccc(OC)cc1)NC(=O)[C@H]1CN(S(=O)(=O)c2ccccc2)CCN1S(=O)(=O)c1ccccc1
inactive: Furin (Homo sapiens) | [17] | [18] | [7]

O=C(O)COc1ccc(-c2nccc3c2C(=O)N(Cc2cccc(C(F)(F)F)c2)CC(CNC(=O)c2cccc(Cl)c2)O3)cc1 (stereo unspecified)
inactive: Furin (Homo sapiens) | [3] | [7]
active: [18] 49.4 µM | [4] 22.4 µM

Cc1oc2c(cc(NS(=O)(=O)c3ccc(Cl)cc3)c3ccccc32)c1C(=O)OCc1ccccc1
active: [19] 28.2 µM | [20] 39.8 µM
inactive: Furin (Homo sapiens) | [2]

N#C/C(=C\c1ccc(Br)cc1)c1nc(-c2cc3cc(Br)ccc3oc2=O)cs1
inactive: Furin (Homo sapiens) | [17] | [18] | [7]

CC1(C(=O)O)NCCc2cc(O)c(O)cc21 (stereo unspecified)
active: Furin (Homo sapiens) 24.1 µM | [14] 10.6 µM | [20] 27.8 µM
inactive: [3] | [5] | [6] | [7] | [15]

O=C(O)c1cc(-c2ccc(C(F)(F)F)cc2)nc2n[nH]c(-c3ccccc3)c12
active: Furin (Homo sapiens) 52.7 µM | [19] 63.1 µM | [20] 50.1 µM | [4] 141 µM
inactive: [2] | [3] | [7]
